The text below walks through data of PubChem BioAssay (NCATS).

SMILES strings stand for the structures. Records with an inconclusive call do not appear. A call without a number means that no potency is given here. Calls of active or inactive are those of the source. Calls come from the whole dose curve; as a rule, active = well fitted inhibition curve with a large enough effect; inconclusive = small, poorly fitted or top-dose-only effect; inactive = flat fitted curve, though single readings scatter.
Potency is the fitted concentration of half-maximal effect.

Dual specificity protein kinase CLK4 (Homo sapiens), sequence (Q9HAZ1 whole entry, looked up): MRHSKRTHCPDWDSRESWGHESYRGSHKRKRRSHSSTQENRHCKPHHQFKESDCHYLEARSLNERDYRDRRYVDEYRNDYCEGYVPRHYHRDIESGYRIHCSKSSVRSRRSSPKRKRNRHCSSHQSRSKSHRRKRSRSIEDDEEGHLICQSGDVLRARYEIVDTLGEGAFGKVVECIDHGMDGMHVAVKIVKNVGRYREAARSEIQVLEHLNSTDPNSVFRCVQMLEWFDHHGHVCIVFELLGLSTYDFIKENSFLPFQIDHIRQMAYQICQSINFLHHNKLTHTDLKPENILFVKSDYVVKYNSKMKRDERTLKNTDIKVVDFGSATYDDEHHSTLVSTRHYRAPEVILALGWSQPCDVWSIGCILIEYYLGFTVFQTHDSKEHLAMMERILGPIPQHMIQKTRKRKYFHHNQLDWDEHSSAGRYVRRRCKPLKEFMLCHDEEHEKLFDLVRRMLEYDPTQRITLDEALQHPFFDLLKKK

This assay addresses Dual specificity protein kinase CLK4 (Homo sapiens) (UniProt Q9HAZ1). The assay can be described thus: qHTS Assay for Inhibitors of CDC-like Kinase 4 (ADP-FP Assay) (AID 1795). Note: nearly all actives have a fitted effect of over 60% in size. The note with it: Transcreener ADP fluorescence polarization; series mostly up to 50 µM. The method, then:
NIH Molecular Libraries Probe Production Centers Network [MLPCN] NIH Chemical Genomics Center [NCGC] MLPCN Grant: 1R03MH084827-01 Assay Submitter (PI): Tom Misteli NCGC Assay Overview: Clk4 (Invitrogen cat # PV3839) was assayed using ATP and the RS repeat peptide (AnaSpec cat # 61722) as substrates using Transcreener (trade mark), a competitive fluorescence polarization (FP) assay. For the present assay, we used the Orange TranscreenerTM ADP2 (BellBrooks Labs, Madison, Wis) detection system to monitor ADP production in the kinase reaction. […] This allows the ADP tracer to freely rotate leading to a decrease in the observed FP value. The amount of ADP produced can then be calculated using a calibration curve. The positive control for the assay was TG003 (Sigma-Aldrich, cat # 300801-52-9) which is a Clk4 inhibitor [2].
NCGC Assay Protocol Summary: Two uL/well of substrate-buffer solution (100 uM RS peptide, 1 uM ATP, 25 mM Tris pH7.5, 10 mM MgCl2, 0.5 mM EGTA, 2.5 mM DTT, 0.01% Triton X-100 final concentration) was dispensed into 1,536-well assay plates (Greiner, solid black medium-binding plates) with Aurora Discovery BioRAPTR Flying Reagent Dispenser (FRD; Beckton-Dickenson). Using a Kalypsys pin tool equipped with a 1,536-pin tool, 23 nL of compound solution was transferred to the assay plate. Two uL/well Clk4-buffer solution (6.25 nM Clk4, 25 mM Tris pH 7.5, 10 mM MgCl2, 0.5 mM EGTA, 2.5 mM DTT, 0.01% Triton X-100, final concentration) was then added using the FRD yielding a total kinase reaction volume of 4 uL/ well. Then 4 uL/well of detection mixture (4 nM orange fluorescent tracer, 1 ug/mL ADP antibody, final concentration) was then added after an hour and the polarization signal was measured using the EnVision plate reader (PerkinElmer, Waltham, MA) after 30 min of room temperature incubation using the following filters and program settings: BODIPY TMR FP dual Enh mirror (barcode 682); BODIPY-TMR 531 (barcode 105) excitation; BODIPY-TMR FP P/S polarized 595 nm filters (barcodes 210 and 211, respectively); 100% light; 150 flashes; 1.35 G-factor; Detector gains were 685 for the 1st detector; 630 for the 2nd detector.
A general note: In qHTS, concentration-response curves come from the screen itself.
As to `COCCn1c(=O)c(-c2cn(C)c3ccccc23)nc2cnc(N3CCOCC3)nc21`, the Potency result is “inactive”.

For `COc1ncc2nc(-c3ccc(F)cc3)c(=O)n(C)c2n1`, the Potency entry was “inactive”.

On to `COc1ccc(CNc2cc(-c3ccoc3)ncn2)c(OC)c1`, for which the Potency entry was “inactive”.

As for `N#CCCn1c(=O)c(-c2ccc(F)cc2)nc2cnc(N3CCOCC3)nc21`, the Potency entry was “inactive”. Regarding `Cc1ccccc1-c1cc(NCCN2CCOCC2)ncn1`, the Potency entry was “inactive”. In the case of `COCCNc1ncnc2ccc(-c3ccoc3)cc12`, the Potency is 0.224 µM (active).

For the molecule `Clc1ccccc1-c1nccc(NCc2cccs2)n1`, the Potency entry was “inactive”. Take `COCCn1c(=O)c(-c2ccc(Cl)cc2)nc2cnc(Nc3ccccc3)nc21`: the Potency entry is “inactive”. In the case of `FC(F)(F)c1ccccc1-c1nc(NCc2cccs2)c2ccccc2n1`, the Potency entry is “inactive”.

Take `CN(C)c1ncc2nc(-c3ccccc3)c(=O)n(C[C@H]3CCCO3)c2n1`: the Potency entry was “inactive”.

With `COc1ccccc1CCn1c(=O)c(-c2cccc(F)c2)nc2cncnc21`, the Potency result is “inactive”. For `COc1ncc2nc(-c3ccc(F)cc3)c(=O)n(-c3ccccc3)c2n1`, the Potency entry was “inactive”. With `COc1ccc(-n2c(=O)cnc3cnc(N(C)C)nc32)cc1`, the Potency was 11.2 µM (active). Turning to `O=c1cnc2cncnc2n1Cc1ccccc1Cl`, the Potency result is “inactive”. On to `COCCNc1ncnc2ccc(-c3ccccc3C)cc12`, for which the Potency is 11.2 µM (active). With `COc1ccc(-c2nc3cnc(N4CCOCC4)nc3n(-c3ccccc3)c2=O)cc1`, the Potency result was “inactive”. Regarding `CN1CCN(c2nc(-c3ccccc3C(F)(F)F)nc3ccccc23)CC1`, the Potency entry is “inactive”.

For `COc1ccc(-n2c(=O)c(-c3cn(C)c4ccccc34)nc3cnc(N4CCOCC4)nc32)cc1`, the Potency result is “inactive”. Take `COc1ccc(-n2c(=O)c(-c3ccc(Cl)cc3)nc3cnc(N4CCNCC4)nc32)cc1`: the Potency result was “inactive”. On to `COCCNc1cc(-c2c(C)noc2C)ncn1`, for which the Potency result was “inactive”. In the case of `COCCn1c(=O)cnc2cnc(N3CCN(C)CC3)nc21`, the Potency entry was “inactive”.

On to `COCCn1c(=O)c(C)nc2cnc(Oc3ccc(OC)cc3)nc21`, for which the Potency result was “inactive”.

`COCCn1c(=O)cnc2cnc(Oc3ccc(OC)cc3)nc21`: the Potency entry is “inactive”.

For the molecule `COc1ccccc1-c1cncnc1NCCNC(C)=O`, the Potency entry is “inactive”.

With `Cc1ccccc1-c1cc(N2CCN(C)CC2)ncn1`, the Potency entry is “inactive”. As for `N#Cc1cccc(-c2nc3cnc(N4CCOCC4)nc3n(C3CC3)c2=O)c1`, the Potency entry is “inactive”.

Consider `COc1ccc(Oc2ncc3nc(C)c(=O)n(C[C@H]4CCCO4)c3n2)cc1`, for which the Potency result was “inactive”. Under `CN(C)c1ncc2nc(-c3cc(F)cc(F)c3)c(=O)n(CCC#N)c2n1` stands “inactive”; under `Cc1ccccc1-c1cncnc1NCc1ccccc1`, “inactive”. For the molecule `COc1ccc(-n2c(=O)c(-c3cc(F)cc(F)c3)nc3cnc(N(C)C)nc32)cc1`, the Potency result was “inactive”. For the molecule `CN(C)c1ncc2nc(-c3cccs3)c(=O)n(C[C@H]3CCCO3)c2n1`, the Potency entry is “inactive”. Under `COc1ccc(-c2nc3cnc(N4CCOCC4)nc3n(C3CC3)c2=O)cc1` stands “inactive”; under `Fc1ccc(Nc2ncncc2-c2ccccc2C(F)(F)F)cc1`, “inactive”. On to `CCNc1ncc2nc(-c3cc(F)cc(F)c3)c(=O)n(C)c2n1`, for which the Potency result was “inactive”. As to `COCCn1c(=O)c(-c2ccccc2)nc2cnc(Oc3ccc(OC)cc3)nc21`, the Potency result is “inactive”. With `NCCn1c(=O)c(CCc2ccccc2)nc2cncnc21`, the Potency result was “inactive”. On to `CCNc1ncc2ncc(=O)n(Cc3cccs3)c2n1`, for which the Potency was 5.01 µM (active).

Regarding `COc1ccccc1CNc1ncncc1-c1cccnc1`, the Potency result is “inactive”.

Take `COc1ccc(-c2nc3cnc(N4CCNCC4)nc3n(-c3ccc(OC)cc3)c2=O)cc1`: the Potency result is “inactive”. `COc1cccc(Cn2c(=O)c(-c3ccccc3)nc3cnc(N4CCNCC4)nc32)c1`: the Potency result was “inactive”.
